# ALDH1A1 inh – qHTS Assay for Inhibitors of Aldehyde Dehydrogenase 1 (ALDH1A1); Aldehyde dehydrogenase 1A1 (Homo sapiens), P00352; Purified ALDH1A1, NADH fluorescence, propionaldehyde substrate; Potency, µM (top dose mostly 75.3 µM), without a hit: top-dose activity, negative = inhibition, most hits filed as inhibitors; 7.3% of 220,000 active; AID 1030, 2008; active means well fitted inhibition curve with a large enough effect, not every such curve was filed as active; inconclusive means small, poorly fitted or top-dose-only effect, or another doubt; inactive means no such curve, though single readings can be large or run the other way;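 further: potency means the concentration at half of the fitted maximal effect; plate controls were no enzyme wells and a reference inhibitor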
# PNC inhibitor – High Content Assay for Compounds that inhibit the Assembly of the Perinucleolar Compartment; AID 2417, 2010; activity change (PNC), negative = inhibition, % at 10 µM; PC3M PTB-GFP, PNC prevalence imaging, 16 h; hits give low values; 3.1% of 140,000 active;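 active means readout at or below -70, meaning at least 70% loss of cells showing the perinucleolar compartment, a nuclear body marking cancer cells; inconclusive means readout between -30 and a set limit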;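 further: plate controls were DMSO wells for no effect and camptothecin positive control wells for full effect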
#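 Read-out is percentage of cells bearing a perinucleolar compartment, from automated 20x imaging of fixed, Hoechst-stained PC3M PTB-GFP cells. Cells were seeded 4 h, then exposed 16 h to compound (23 nl of library stock) in duplicate plates.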
# IMPase cell inh – qHTS Assay for Identifying the Cell-Membrane Permeable IMPase Inhibitors; Inositol monophosphatase 1 (Rattus norvegicus), P97697; CHO-M1 cells, IP1 accumulation, HTRF TR-FRET ratio; inhibition (IP1 accumulation), % at 46.1 µM; 120,000 tested, under 10 active; active means well fitted curve in the direction sought with a large enough effect in the signal ratio, not every such curve was filed as active; inconclusive means small, poorly fitted or top-dose-only effect, or a change in a side signal; inactive means no such curve, though single readings can be large or run the other way; the % refers to the signal ratio;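 further: cells stimulated with carbachol in lithium chloride buffer; plate controls were DMSO basal wells for no effect and reference inhibitor wells for full effect; higher means more IMPase inhibition seen as more IP1 and lower FRET ratio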
# Target sequence (P97697 whole entry, looked up): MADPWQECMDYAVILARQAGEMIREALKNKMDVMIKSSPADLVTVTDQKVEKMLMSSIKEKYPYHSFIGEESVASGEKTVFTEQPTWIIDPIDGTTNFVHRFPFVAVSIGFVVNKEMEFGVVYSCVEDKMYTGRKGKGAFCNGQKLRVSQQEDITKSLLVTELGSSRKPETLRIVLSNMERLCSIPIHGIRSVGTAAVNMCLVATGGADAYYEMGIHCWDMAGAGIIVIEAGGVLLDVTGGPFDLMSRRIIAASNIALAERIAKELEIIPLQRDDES
#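 Cellular IMPase inhibition is scored as a rise in cytosolic IP1, detected by competitive TR-FRET between d2-labelled IP1 and a europium anti-IP1 antibody. M1-expressing CHO cells were stimulated with carbachol for 30 min at 37C, with lithium (50 mM LiCl) present in the buffer.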
# IMPase Li inh – qHTS Assay for Identifying the Cell-Membrane Permeable IMPase Inhibitors: Potentiation with Lithium. Potency, µM (series often up to 59.4 µM), for inactives: at the highest dose activity, negative = IMPase inhibition, actives largely listed as inhibitors. CHO-M1 cells, IP1 TR-FRET (IP-One), carbachol + lithium. 0.35% of 210,000 active;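 further: IP1 builds up when IMPase is blocked and the TR-FRET signal falls; potency means the concentration at half of the fitted maximal effect; plate controls were basal vehicle for no effect and high inhibitor control for full effect; nearly all actives have a fitted effect of over 50% in size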
#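 CHO-M1, 2000 cells/well, 16–30 h culture; cpd + low Li+, 30 min 37C; lysis with d2-IP1/Eu-anti-IP1 Ab, 10 min RT; TR-FRET 665/620 ratio and 620 channel; AC50 via Hill.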
# HPGD block – qHTS Assay for Inhibitors of HPGD (15-Hydroxyprostaglandin Dehydrogenase); Potency, µM, without a hit: top-dose activity change, negative = inhibition, usual class: inhibitors; purified HPGD, NADH fluorescence kinetic, PGE2 substrate; 15-hydroxyprostaglandin dehydrogenase [NAD(+)] (Homo sapiens), P15428; 4.3% of 150,000 active; active means well fitted inhibition curve with a large enough effect, not every such curve was filed as active; inconclusive means small, poorly fitted or top-dose-only effect, or another doubt; inactive means no such curve, though single readings can be large or run the other way; further: potency means the concentration at half of the fitted maximal effect
# Target sequence (P15428 whole entry, looked up): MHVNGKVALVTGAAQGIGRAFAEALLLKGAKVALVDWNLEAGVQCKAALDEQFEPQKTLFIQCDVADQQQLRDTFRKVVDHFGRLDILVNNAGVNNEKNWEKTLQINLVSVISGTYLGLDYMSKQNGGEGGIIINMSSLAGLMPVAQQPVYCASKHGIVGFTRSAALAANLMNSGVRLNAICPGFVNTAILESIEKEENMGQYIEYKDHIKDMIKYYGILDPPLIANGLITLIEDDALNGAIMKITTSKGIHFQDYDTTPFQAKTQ
#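 NADH formation kinetics: reaction with 30 uM PGE2 and 1 mM NAD+ (final), 20 nM enzyme, Tris-HCl pH 8 with Tween 20, after 15 min compound preincubation at room temperature. Fluorescence change, last versus first of five reads.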
# NPSR antagonist – qHTS Assay for Antagonists of the Neuropeptide S Receptor: cAMP Signal Transduction | Q6W5P4 | CHO-NPSR cells, cAMP TR-FRET, antagonist mode | Potency, µM (doses to about 38.3 µM), without a hit: at the highest dose activity change, negative = inhibition, most hits filed as inhibitors | 1% of 220,000 active | AID 1461, 2008; further: potency means the concentration at half of the fitted maximal effect; nearly all actives have a fitted effect of over 50% in size
# An asterisk follows results filed as active; ? = inconclusive; nt = no result given; [ ] = dose if it differs, or a comment. Most compounds without a hit are left out; they make up all but 11% or so of the library. Unless noted, the call rests on the fitted dose curve; in most records, active means well fitted curve in the direction sought with a large enough effect; inconclusive means small, poorly fitted or top-dose-only effect, or another doubt; inactive means no such curve, though single readings can be large; an effect the other way counts as inactive or inconclusive. Unless noted, on the % scale 0 is the no-effect control and ±100 the full control effect.
SMILES,ALDH1A1 inh,PNC inhibitor,IMPase cell inh,IMPase Li inh,HPGD block,NPSR antagonist
COc1ccc(N2CCN(C(=O)CSc3ccccc3N)CC2)cc1,25.1µM*,?,7.6,35.0%[38.3 µM],?,-15.5%[46.1 µM]
CC(C)C[C@@H](CC(=O)N[C@@H](CCC(=O)O)CC(=O)O)NC(=O)[C@@H]1CCCC[C@H]1NC(=O)C[C@H](CCCN)NC(=O)C[C@H](Cc1ccccc1)NC(=O)[C@@H]1CNCC[C@H]1N,-3.8%,nt,nt,30.1%,-10.8%,nt
O=C(/C=C/c1cccc(Cl)c1)NCc1cccs1,-3.1%,13.1,0.3,-5.7%[38.3 µM],31.6µM*,-5.3%[46.1 µM]
O=C(NC(=S)N1CCOCC1)c1cc2ccccc2o1,25.1µM*,nt,nt,0.8%,nt,-15.5%
O=C(Cn1sc2ccccc2c1=O)NC12CC3CC(CC(C3)C1)C2,0.0708µM*,18.4,-3.8,29.3%[38.3 µM],0.316µM*,?
Cc1ccc(C2C(C(=O)c3cccs3)=C(O)C(=O)N2CCN2CCOCC2)o1 (centres undefined),17.8µM*,?,-2.7,0.1%[38.3 µM],-16.2%,3.9%[46.1 µM]
CN1CCN(C(=S)NC(=O)/C=C/c2ccccc2Cl)CC1,?,nt,nt,6.4%,nt,-27.2%
CCN(CC)S(=O)(=O)c1ccc(C)c(NC(=O)Cn2c(=O)cnc3ccccc32)c1,?,29.1,0.6,7.8%,-27.4%,5.0%
CCn1c(COc2cccc(C)c2)nnc1SCC(=O)CC(=O)Nc1ccccc1OC,-2.2%,?,1.9,0.3%[38.3 µM],-5.5%,-19.6%[46.1 µM]
COc1ccccc1-n1c(SCC(=O)N2CCCC2)nnc1-c1ccccc1,nt,nt,nt,nt,nt,14.2%
COC(=O)C1=C(C)Nc2nnnn2C1c1cc(OC)ccc1OC (centres undefined),2.5%,?,6.4,nt,nt,-8.5%[46.1 µM]
Cc1cc(Cl)ccc1OCc1n[nH]c(=S)n1C1CCCCC1,?,-9.6,9.1,4.5%,5.01µM*,-5.6%[46.1 µM]
CC(=O)c1cccc([N+](=O)[O-])c1,28.2µM*,nt,nt,-11.6%,-12.6%,nt
COc1ccc(NC(=O)Cn2c(=O)n(CC3CCCO3)c(=O)c3ccccc32)c(OC)c1 (centres undefined),0.0282µM*,nt,nt,-6.3%,nt,19.0%
CCCCN(C)CCNC(=O)c1nn(-c2ccc(OC)cc2)c(=O)c2c1c1ccccc1n2C,-1.0%,nt,nt,7.4%,nt,-38.9%
CCOC(=O)/C(=N/Nc1ccccc1)Sc1nnc(CCc2ccccc2)n1-c1ccccc1,-0.5%,-134.0*,nt,25.4%,-22.3%,2.3%
O=C(CCl)Oc1ccc2occ(C(=O)c3cccs3)c2c1,0.794µM*,18.2,-6.9,27.3%[38.3 µM],-21.5%,14.5%[46.1 µM]
CCN(CC)CCNC(=O)c1ccc2c(=O)n(C3CCCC3)c(=S)[nH]c2c1,?,?,24.2,-2.7%[38.3 µM],-16.1%,-8.7%[46.1 µM]
CC(=O)NS(=O)(=O)c1ccc(N)cc1,0.8%,-23.9,-1.3[20.6 µM],-7.2%,-15.4%,15.6%
O=C1CSC(c2cccnc2)N1c1cccc(Cl)c1 (centres undefined),6.1%,nt,nt,-6.5%,nt,3.7%
O=C(Nc1ccc(NC(=O)c2ccccc2)nc1)c1ccncc1,-2.2%,nt,nt,0.7%,nt,11.1%
CCN(CC)c1ccc(/C=N\N2CCN(Cc3ccc(C)cc3)CC2)cc1,0.794µM*,nt,nt,12.3%,nt,-17.3%
c1ccc(CNc2nnnn2-c2ccccc2)cc1,39.8µM*,-2.5,16.8,7.3%,-16.4%,-5.2%[46.1 µM]
Oc1ccc(/C=N/Nc2cccc3cccnc23)c(O)c1,?,-11.2,-0.6,35.1%,15.8µM*,-1.4%[46.1 µM]

# Compound activity from PubChem BioAssay.
